Compound activity: PubChem BioAssay, several laboratories
Compounds with a hit are over-represented: about 1.9% of the library has one in this group of screens.
PrPC surface inh: cell surface PrPC inhibition, primary TR-FRET screen; AID 720596; P04156; hit rate 0.43% among 370,000; inhibition, % at 13.8 µM; TR-FRET read-out; in the data active = inhibition above about 24%; also: 0% = median of the test wells and 100% = reference compound wells
SSB-PriA inh: blocks PriA binding to SSB C-terminal tail | AlphaScreen SSBct-PriA binding, biotinylated peptide | inhibition, % at 33 µM | hit rate 0.6% among 430,000; in the data active = inhibition mostly above about 37%, no sharp cut-off; inactive = mostly below about 20%;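 also: plate controls were negative control peptide for no effect and reference peptide for full effect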
PrP UTR inh: inhibition of PrP 5' UTR reporter expression; cell-based PrP 5' UTR mRNA reporter, plate reader; inhibition, % (concentration not given with the values); hit rate 0.35% among 340,000; AID 488862; in the data active = inhibition above about 52%; also: 0 = median of the neutral control wells
PfHsp40 yeast: compounds rescuing yeast from Plasmodium falciparum HSP40 toxicity; S. cerevisiae expressing PfHsp40, growth rescue, ATP luminescence; growth rescue, % at 12.5 µM; hit rate 0.68% among 340,000; AID 504582; in the data active = growth rescue above about 28%, passing the limit was not always enough; inconclusive = no clear call, values can overlap the other calls;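 also: yeast W303a lacking pdr1 and pdr3 grown in galactose medium; growth measured after three days at 30 °C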
BJeLR viability: kills HRASV12-expressing BJeLR cells; BJeLR (HRASV12) viability, CellTiter-Glo ATP luminescence, 48 h; inhibition, % (test concentration not listed); hit rate 0.17% among 300,000; AID 1554; in the data active = inhibition above about 50%; inconclusive = no clear call, values can overlap the other calls
RecA intein inh: inhibitors of M. tuberculosis RecA intein splicing; AID 2221; cell-free RecA intein splicing, fluorescence; P9WHJ3; hit rate 0.75% among 290,000; inhibition, % (test concentration not listed); in the data active = inhibition above about 30%; inconclusive = no clear call, values can overlap the other calls;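 also: 0% = vehicle wells and 100% = reference inhibitor control wells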
Target sequence (P9WHJ3 whole entry, looked up): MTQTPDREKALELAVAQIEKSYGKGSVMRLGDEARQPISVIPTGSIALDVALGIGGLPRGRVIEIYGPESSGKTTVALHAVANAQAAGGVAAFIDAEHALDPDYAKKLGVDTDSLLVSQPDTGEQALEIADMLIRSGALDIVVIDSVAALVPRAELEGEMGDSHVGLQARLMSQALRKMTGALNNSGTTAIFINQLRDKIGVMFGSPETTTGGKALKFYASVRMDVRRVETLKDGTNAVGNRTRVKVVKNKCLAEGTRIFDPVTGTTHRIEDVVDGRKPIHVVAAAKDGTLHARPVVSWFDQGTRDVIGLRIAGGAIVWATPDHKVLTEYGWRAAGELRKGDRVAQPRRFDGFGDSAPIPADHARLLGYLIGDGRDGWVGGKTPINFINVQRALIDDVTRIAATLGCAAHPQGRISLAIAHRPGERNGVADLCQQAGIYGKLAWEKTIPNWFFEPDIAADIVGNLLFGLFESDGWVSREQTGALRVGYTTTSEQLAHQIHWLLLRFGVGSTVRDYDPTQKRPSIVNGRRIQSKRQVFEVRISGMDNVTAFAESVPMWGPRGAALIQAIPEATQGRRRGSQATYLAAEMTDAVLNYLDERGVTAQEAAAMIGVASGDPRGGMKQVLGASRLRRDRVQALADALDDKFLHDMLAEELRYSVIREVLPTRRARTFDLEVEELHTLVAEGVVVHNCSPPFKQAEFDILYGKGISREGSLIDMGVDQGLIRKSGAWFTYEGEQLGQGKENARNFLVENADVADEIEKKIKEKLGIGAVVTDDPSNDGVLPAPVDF
PrP 5UTR single: prion 5' UTR mRNA inhibition, cherry-pick retest; hit rate 48% among 1,100; shares compounds with PrP UTR inh; inhibition, % at 2.5 µM; cell-based prion protein 5' UTR reporter, plate reader; in the data active = inhibition above about 54%; inconclusive = no clear call, values can overlap the other calls
An asterisk follows results filed as active; i = inactive; ? = inconclusive; . = no result shown.

SMILES	PrPC surface inh	SSB-PriA inh	PrP UTR inh	PfHsp40 yeast	BJeLR viability	RecA intein inh	PrP 5UTR single
Cc1ccc(C(=O)Nc2nnc(-c3ccco3)o2)cc1	-5.5	1.0	-0.2	-1.0	5.8	2.2	.
C(=C\c1ccc2ccccc2n1)/c1ccccc1	-9.3	-27.5	57.7*	14.9	20.5	7.8	25.1
Nc1ccc(Oc2cccc(Oc3ccc(N)cc3)c2)cc1	9.6	22.4	67.2*	0.0	-5.2	1.8	75.0*
O=C(CSc1nnc(-c2ccccc2)o1)Nc1ccccc1C(F)(F)F	.	-10.0	.	.	.	.	.
O=C(Cc1ccc(F)cc1)N1CCC(Oc2ncccc2Cl)CC1	.	-7.0	.	.	.	.	.
Cc1ccc(/C=C/S(=O)(=O)NCCCn2nc(-c3ccccc3)ccc2=O)cc1	.	14.0	.	.	.	.	.
CC(C)(C)c1ccc(-c2noc(CCC(=O)Nc3cccnc3)n2)cc1	3.9	-5.2	65.4*	-0.2	4.5	-0.3	33.5
COc1ccc(OCC(=O)N2CCC(Cc3ccccc3)CC2)cc1	-1.1	-7.5	-6.3	-0.1	-1.2	.	.
COc1cc(/C=N\NC(=O)Cn2nnc3ccccc32)ccc1OCc1ccccc1	.	6.0	.	.	.	.	.
COC(=O)c1cccc(NC(=O)/C=C/c2ccc3c(c2)OCO3)c1	20.1	-11.1	65.4*	17.2	-2.4	-0.5	24.7
Cc1ccc(-c2nnc(SCC(=O)Nc3ccccc3F)o2)cc1	-2.1	-8.6	88.9*	-0.5	55.9*	3.9	88.2*
COc1ccc(C=NNC(=O)c2nnn(-c3nonc3N)c2CN(C)c2ccccc2)cc1	.	1.3	.	.	.	.	.
Cc1ccc2c(c1)C(=O)c1c(C(=O)O)cccc1-2	-11.2	-14.4	78.0*	2.8	-1.6	-3.7	-4.5
c1ccc(Nc2nc(NCC3CCCO3)c3ccccc3n2)cc1 (stereo unspecified)	20.3	10.7	-16.4	-0.9	12.3	9.7	.
CCC(=O)Oc1ccc(C(CC)C(CC)c2ccc(OC(=O)CC)cc2)cc1 (stereo unspecified)	-6.1	-8.6	58.0*	-0.9	-4.8	-3.4	-12.8
O=c1cc2c(nn1Cc1cccc(Cl)c1)-c1ccccc1CC2	-3.5	-17.1	57.3*	46.5*	0.4	-0.4	17.0
CC(=O)Nc1ccc(NC(=O)Nc2cccc(Cl)c2)cc1	-2.8	-2.9	-29.4	-0.6	11.1	-4.9	.
O=C(Nc1ccc2c(c1)N(C(=O)C1CCCC1)CC2)c1ccco1	.	-12.0	.	.	.	.	.
O=C(O)c1ccc(C=NN=Cc2ccco2)cc1	-3.9	-19.1	62.0*	0.3	.	.	-0.3
Cc1nnsc1C(=O)Nc1ccsc1-c1nc(C2CC2)no1	.	-21.0	.	.	.	.	.
CC1CCN(c2ccc(-c3cccc(NC(=O)C(F)(F)F)c3)nn2)CC1	2.0	-2.8	82.5*	-1.1	10.7	-2.5	85.5*
C/C(=N\NC(N)=O)c1ccccc1	6.7	.	72.3*	-0.6	-0.3	-3.8	-7.0
Cc1ccc(S(=O)(=O)c2c(N)n(CCCO)c3nc4ccccc4nc23)cc1	-8.6	-23.6	-10.7	-1.2	-0.6	-15.8	.
COc1ccccc1/C=N/NC(=O)c1c(-c2ccccc2)noc1C	8.6	.	-6.9	0.4	-7.7	1.9	.
CC(=O)N(/N=C1\Sc2ccccc2C1=O)c1ccc(C)cc1C	8.0	.	57.8*	-0.9	-11.6	1.7	56.2*
SMILES	PrPC surface inh	SSB-PriA inh	PrP UTR inh	PfHsp40 yeast	BJeLR viability	RecA intein inh	PrP 5UTR single
O=C(CN1CCOCC1)c1ccc(Br)cc1	18.6	-2.4	-5.4	.	-8.0	-1.5	.
COC(=O)c1ccc(-c2csc(NC(=O)c3nc4ccccc4s3)n2)cc1	.	-4.0	.	.	.	.	.
Cc1ccc(S(=O)(=O)NC2CCSC2=O)cc1C (stereo unspecified)	5.6	-13.0	74.8*	-1.4	.	.	-7.5
Cc1ccc(S(=O)(=O)N2CCN(C(=O)N(C)C)CC2)cc1	-1.4	-6.0	61.6*	1.0	-6.9	1.0	-58.0
CN(C)c1ncc(NC(=O)CNC(=O)c2ccccc2)c(N(C)C)n1	.	1.0	.	.	.	.	.
C=CCNC(=O)C1CCN(C(=O)c2ccc(-c3ccccc3)cc2)CC1	-5.6	-7.4	60.0*	0.9	11.1	.	?
N#Cc1c(NC(=O)CSc2ncn[nH]2)sc2c1CCCCC2	7.5	-13.0	73.7*	-1.5	-8.1	9.4	76.9*
Cn1cnnc1S(=O)(=O)C1CCN(S(=O)(=O)c2ccc(Cl)s2)CC1	.	14.0	.	.	.	.	.
CN1CCc2cc(C(CNS(=O)(=O)c3ccc4c(c3)OCCO4)N3CCOCC3)ccc21 (stereo unspecified)	.	15.0	.	.	.	.	.
NC(=O)c1cc([N+](=O)[O-])ccc1NCc1ccc(N)cc1	-18.9	14.2	74.1*	-0.4	.	.	74.6*
Nc1cc(C(=O)OCC(=O)N2CCOCC2)ccc1Cl	-1.3	11.1	-34.9	5.5	-10.9	-0.4	.
O=[N+]([O-])c1ccc(NC(=S)NCc2ccncc2)cc1	-16.5	-1.3	-39.3	0.6	-1.2	4.5	.
O=C(NCCC1=CCCCC1)C(=O)NCC1CCN(Cc2cccs2)CC1	.	-9.0	.	.	.	.	.
CCOc1cccc2sc(N(CCN(C)C)C(=O)c3cc4ccccc4cc3OC)nc12	-8.5	26.9	-18.3	1.0	-9.4	2.6	.
CC(=O)OCC(=O)Nc1ccccc1C	8.0	7.4	76.2*	0.4	-2.5	0.2	-7.8
Cc1ccc(C(=O)O/N=C(\N)c2ccccn2)c(C)c1	0.9	i	94.9*	-1.2	22.0	0.3	96.9*
c1c2c(cc3sc(N4CCOCC4)nc13)OCCO2	2.8	-5.9	56.1*	-3.0	24.5	-2.1	?
COc1ccc(S(=O)(=O)N2CCOC2CNC(=O)C(=O)NCc2ccncc2)cc1 (stereo unspecified)	6.3	2.6	-15.6	0.1	-2.0	7.5	.
COc1ccc2[nH]c(-c3cccc(F)c3)cc(=O)c2c1	-1.4	0.8	62.2*	1.0	39.1	-0.1	91.7*
CCC1CCCCN1C(=S)NC(=O)c1ccc(F)c(S(=O)(=O)N2CCOCC2)c1 (stereo unspecified)	4.8	-15.8	59.5*	0.0	1.7	1.2	4.9
C=CCSc1nnc(NC(=O)CSc2nnc(C)s2)s1	2.6	-17.6	81.0*	0.2	0.5	-1.9	-34.1
O=C(NCCCc1ccccc1)Nc1ccn2nccc2c1	.	9.0	.	.	.	.	.
COc1cccc(-c2noc(-c3sccc3S(=O)(=O)N(C)c3cccc(Cl)c3)n2)c1OC	.	-8.0	.	.	.	.	.
Oc1ccc(/C=C/c2ccc3ccccc3n2)cc1	3.7	-20.6	57.3*	-4.0	29.9	0.8	?
CC(=O)NN1C(=O)c2ccccc2NC1c1ccc([N+](=O)[O-])o1 (stereo unspecified)	-16.2	-9.2	60.9*	0.2	-1.8	-3.7	3.7
CCOc1ccc(NC(=S)Nc2ccc3nsnc3c2)cc1	-12.8	0.1	-42.0	0.1	-0.8	25.7	.
CC(=O)Nc1cccc(C(=O)O)n1	3.2	11.7	87.8*	-0.3	-5.0	0.1	-10.7
